What is called inhibition is the relative decrease from the control value, in per cent.

“And” between values parts separate entries of the source, which are not always exact repeats. Equal entries are not always repeated. A number with no mark means an inactive call. The source made the active and inactive calls.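 The calls were made as follows: active = inhibition at or above 50% relative to wild type and mutant plate controls; inactive = inhibition below 50%.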

The nature of this test: inhibitors of Chlamydomonas gravitaxis, primary screen, whole organism, Chlamydomonas reinhardtii, WT vs cilia-less mutant, absorbance, 96-well (AID 463189).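 Also: 0% = wild type cc124 cells in DMSO and 100% = ciliumless bld1 mutant cells.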 To be noted: OD600 absorbance, 2 days, at 10 µM, hits give high values.
As for `CN1CCc2cccc3c2C1Cc1ccc(O)c(O)c1-3` (stereo not given), the inhibition is -7.51%.

With `O=C(O)CN(CCN(CC(=O)O)CC(=O)O)CCN(CC(=O)O)CC(=O)O`, the inhibition is 6.57%.

Turning to `CC(=O)CCCCn1c(=O)c2c(ncn2C)n(C)c1=O`, the inhibition was -0.901%.

Regarding `O=C(O)CNC(=O)C(CS)Cc1ccccc1` (stereo not given), the inhibition is -0.967%.

On to `CN(C)CCN(Cc1cccs1)c1ccccn1`, for which the inhibition was 2.59%.

`CC(N)=NCc1cccc(CN)c1`: the inhibition was 7.48%.

In the case of `CC(=O)OCC1=C(C(=O)O)N2C(=O)[C@@H](NC(=O)CSc3ccncc3)[C@H]2SC1`, the inhibition was 6.67%.

`CC(C)Cn1c(=O)n(C)c(=O)c2[nH]cnc21`: the inhibition is 1.72%.

Regarding `NC(CCCP(=O)(O)O)C(=O)O` (stereo not given), the inhibition was -5.37%.

Turning to `CC(C)NC[C@H](O)COc1cccc2[nH]ccc12`, the inhibition is -3.11% and 2.85%.

For `CN1CC(O)C(O)C(O)C1CO` (stereo not given), the inhibition is 10.5%.

Consider `O=c1[nH]c2cc(Cl)ccc2c(O)c1-c1ccc(Oc2ccccc2)cc1`, for which the inhibition was 5.4%.

For `C1CCc2nnnn2CC1`, the inhibition was 5.68%.

For `N=C(N)c1ccc(OCCCCCOc2ccc(C(=N)N)cc2)cc1` (tested in a mixture with another compound), the inhibition is 143% (active).

Take `Nc1nc2ccc(Cl)cc2c2nc(-c3ccco3)nn12`: the inhibition was 1.54%.

As to `O=C(/C=C/c1ccc(O)cc1)c1ccc(O)cc1O`, the inhibition is 2.79%.

In the case of `NC(=S)c1ccc[n+]([C@@H]2O[C@@H](COP(=O)([O-])OP(=O)(O)OC[C@H]3O[C@@H](n4cnc5c(N)ncnc54)C(OP(=O)(O)O)[C@H]3O)C(O)C2O)c1` (stereo not given in full), the inhibition is 6.21%.

On to `Cc1cc(C)c(/C=C2\C(=O)Nc3ccccc32)[nH]1`, for which the inhibition was 25.9%.

Turning to `CN=c1nc(-c2ccccc2)n(-c2ccccc2)s1`, the inhibition was 13%.

Take `NCCCCNCCCN`: the inhibition is -15.4%.

For `N[C@H](CO)C(=O)O`, the inhibition is 3.16%.

Consider `CCCc1c(OCCCOc2ccc(OCC(=O)O)cc2)ccc(C(C)=O)c1O`, for which the inhibition was 0.316%.

Turning to `CC1CCN(CC[C@H]2CCCN2S(=O)(=O)c2cccc(O)c2)CC1`, the inhibition is -12.1%.

For `NC(N)=NC(=O)c1nc(Cl)c(N2CCCCCC2)nc1N`, the inhibition was -1.07%.

With `COc1ccc2c(c1)c(CC(=O)O)c(C)n2Cc1ccc(Cl)cc1`, the inhibition was -1.76%.

For `O=c1[nH]c2cc([N+](=O)[O-])c([N+](=O)[O-])cc2[nH]c1=O`, the inhibition was 5.09%.

On to `N[C@H](C(=O)O)[C@H](O)C(=O)O`, for which the inhibition was 0.558%.

For `O=c1[nH]c(=O)c2nc3ccccc3nc2[nH]1`, the inhibition is -4.43%.

Regarding `C=Cc1c(C)c2cc3[nH]c(cc4nc(cc5nc(cc1[nH]2)C(C)=C5CCC(=O)O)C(CCC(=O)O)=C4C)c(C)c3C=C`, the inhibition is 9.54%.

For the molecule `O=c1ccn([C@@H]2O[C@H](COP(=O)(O)OP(=O)(O)O)[C@@H](O)[C@H]2O)c(=O)[nH]1`, the inhibition is 13.9%.

As to `NCCCCNS(=O)(=O)c1cccc2c(Cl)cccc12`, the inhibition is -1.51%.

For `CN(C)CCCO[C@@H]1[C@H]2OC(C)(C)O[C@H]2O[C@@H]1C(O)CO` (stereo not given in full), the inhibition is 0.355%.

Consider `CCC(=O)N1CCN(C(=O)c2ccccc2)CC1`, for which the inhibition was 0.644%.

`O=c1[nH]c(=O)n([C@H]2C[C@H](O)[C@@H](CO)O2)cc1Br`: the inhibition was 2.45%.

With `COC(=O)C1=C(C)NC(C)=C([N+](=O)[O-])C1c1ccccc1C(F)(F)F` (stereo not given), the inhibition was 5.83%.

For `C[N+](C)(C)CCCCCC[N+](C)(C)C`, the inhibition was 5.27% and -2.94%.

With `NCCCCCC(=O)O`, the inhibition was 3.27%.

On to `O=c1oc(Cl)c(Cl)c2ccccc12`, for which the inhibition was 3.88%.

As to `N#C/C(=C\c1ccc(O)c(O)c1)C(=O)NCCCNC(=O)/C(C#N)=C/c1ccc(O)c(O)c1`, the inhibition is 1.37%.

On to `CC(C)NC[C@H](O)COc1ccc(CC(N)=O)cc1`, for which the inhibition was -3.21%.
